Screening results as filed in PubChem BioAssay.
Sampled rows, rich in hits. Any-hit rate of the full collection: about 1.1%.
RN4220 kill: kills Staphylococcus aureus RN4220; S. aureus RN4220 growth, OD600, 16 h; inhibition, % (no concentration beside the values); 0.33% of 330,000 active; AID 1259311; in the data active = inhibition above about 85%;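 note: plate controls were untreated cells for no effect and reference antibiotic for full effect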
ugtP null kill: kills S. aureus RN4220 lacking UgtP; S. aureus RN4220 ugtP deletion, OD600 growth, 16 h; growth inhibition, % (test concentration not listed); 0.54% of 330,000 active; AID 1259309; in the data active = growth inhibition above about 68%;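 note: plate controls were untreated wells for no effect and antibiotic for full effect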
Mtb hypoxia inh: reduces hypoxia-regulated biosensor signal in M. tuberculosis; 0.1% of 300,000 active; fluorescence inhibition, % (concentration not given with the values); M. tuberculosis hypoxia-regulated fluorescent reporter, fluorescence; in the data active = fluorescence inhibition mostly above about 23%, no sharp cut-off; inactive = mostly below about 17%
PriA SSB inh: inhibitors of Klebsiella pneumoniae PriA binding to SSB C-terminal tail. AlphaScreen SSBct-PriA binding, biotinylated peptide. inhibition, % at 33 µM. 0.6% of 430,000 active; in the data active = inhibition mostly above about 37%, no sharp cut-off; inactive = mostly below about 20%;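 note: plate controls were negative control peptide for no effect and reference peptide for full effect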
The depositor's hits bear a star; nt = no result shown; ! = not confirmed by another sample.

SMILES	RN4220 kill	ugtP null kill	Mtb hypoxia inh	PriA SSB inh
CSc1nccc(-c2nn(-c3ccc(C)cc3)ccc2=O)n1	4	1	nt	77*
CC(=O)Nc1ccc2c(c1)N(S(=O)(=O)c1ccccc1)CCC2	nt	nt	nt	-2
Clc1ccc(/C=C/c2nc3ccccc3[nH]2)cc1	25	-17	7	-26
C[C@@H](C(=O)NCc1ccco1)N1C(=O)N2CCc3c([nH]c4ccccc34)[C@@]2(C)C1=O	6	13	nt	47*
O=S(=O)(NCCC(O)c1cc2ccccc2o1)c1ccc(C(F)(F)F)cc1 (configuration not stated)	nt	nt	nt	1
CC(=NNc1ccc(C(=O)c2c(C)cc3ccccn23)cc1[N+](=O)[O-])c1ccc(O)cc1	12	-1	3	2
COc1ccc(NC(=S)N=C(Nc2ccc(C)cc2)c2ccccc2)cc1	nt	nt	nt	46*
CC(C)(C)c1cc(CCC(=O)NNC(=S)NC(=O)c2ccccc2)cc(C(C)(C)C)c1O	64	89*	-24	17
COC(=O)C1CC(OC)CN1C(=O)CSC1CCCC1 (configuration not stated)	nt	nt	nt	-5
CCCC1CC(C(=O)NC(C(C)Cl)C2OC(SC)C(O)C(O)C2O)N(C)C1 (configuration not stated)	100*	100*	44*	-2
O=c1c2ccccc2nc(/C=C/c2ccccc2)n1-c1ccc(O)cc1	29	4	18	-8
CC(=NNc1ccc([N+](=O)[O-])cc1)c1c[nH]c2ccccc12	-6	-25	9	40*
CCc1ccc(OCc2ccc(C(=O)NCc3ccccn3)o2)cc1	21	20	-1	-7
O=C(CNC(=O)c1ccco1)OC(C(=O)c1ccccc1)c1ccccc1 (configuration not stated)	-1	4	nt	-15
CC1CCN(c2oc(-c3ccccc3Cl)nc2C#N)CC1	6	1	nt	49*
CCN1CCc2c(sc3c2C(=O)NC(c2ccccn2)N3)C1 (configuration not stated)	nt	nt	nt	49
CC(C)(C)OC(=O)NN=Cc1ccc(C(=O)O)cc1	5	6	12	-5
CC(=O)Nc1cccc(NC(=O)Cc2csc(Nc3cccc(C(F)(F)F)c3)n2)c1	nt	nt	nt	-1
Fc1ccc(N=C2NN=C(c3cc(F)ccc3F)CS2)cc1	22	-13	5	50*
Cc1cc2ccccn2c1C(=O)c1cc([N+](=O)[O-])cc([N+](=O)[O-])c1	-2	3	-2	49*
COc1cc2ccccc2cc1C(=O)NN=Cc1cccnc1	1	-6	48*	-3
CC1(C)S[C@@H]2[C@H](NC(=O)COc3ccccc3)C(=O)N2C1C(=O)OCC1CCCCC1 (some centres not stated)	99*	100*	1	-10
O=C(O)CC1S/C(=N\N=C2\CSC(=O)N2)NC1=O (configuration not stated)	nt	nt	nt	64*
O=C(COc1coc(CN2CCCc3ccccc32)cc1=O)NCc1ccccc1	nt	nt	nt	-5
Nc1nc(SCC(=O)Nc2ccc3c(c2)OCO3)ncc1S(=O)(=O)c1cccs1	nt	nt	nt	-9
SMILES	RN4220 kill	ugtP null kill	Mtb hypoxia inh	PriA SSB inh
CC(c1ccccc1)N1C(=O)c2ccc(C(=O)Nc3ccc(Br)cc3C(=O)O)cc2C1=O (configuration not stated)	100*	92*	11	-20
Cc1ccc(NC(=O)NCc2nccc(N3CCCCC3)n2)cc1C	nt	nt	nt	1
CCOC(=O)N1CCN(C(=O)Cn2nc(C)n3nc(-c4ccc(OC)cc4)cc3c2=O)CC1	0	-8	-8	-9
Cc1ccc2c(c1)c1cccc3c1n2CCN3CCC(N)=O	nt	nt	nt	58*
O=[N+]([O-])c1ccccc1N=Nc1ccc(O)cc1	8	-14	-2	43*
COc1cc(NC(=O)CCn2ccc(=O)[nH]c2=O)ncn1	nt	nt	nt	-3
CCc1nnc(-c2ccc(N)cc2)o1	nt	nt	nt	-14
Nc1nc(-c2ccccc2)c(N=Nc2cccc3ccccc23)s1	99*	97*	10	82
C=CCC(CC(=O)NC(CO)Cc1ccccc1)C(=O)NC(COC(=O)C(CC=C)Cc1ccc(F)cc1)Cc1c[nH]c2ccccc12 (configuration not stated)	1	1	36*!	nt
NC(=NCCCCCCN=C(N)N=C(N)Nc1ccc(Cl)cc1)N=C(N)Nc1ccc(Cl)cc1	100*	100*	nt	29
CN(CC(=O)Nc1ccc(Cl)cc1)C(=O)c1ccc(N2CCCC2=O)cc1	1	10	4	-9
COc1ccc(Cl)c2sc(N3CCN(C(=O)c4cc(C)oc4C)CC3)nc12	nt	nt	nt	-3
CC(C)CC1CN=C(N)N1CC1CCCN1CC(C)N1CC(Cc2ccccc2)N(CCc2ccc(Cl)c(Cl)c2)C1=N (configuration not stated)	101*	101*	91*	nt
CCCN(CC(=O)Nc1cc(Cl)cc(Cl)c1)CC(=O)Nc1ccc(F)c(F)c1F	89*	91*	12	-12
COc1ccc(NC(=O)Cc2csc(Nc3cccc(C(F)(F)F)c3)n2)cc1OC	nt	nt	nt	17*
NC(=O)c1ccccc1OCC#CCNC(=O)NCc1cccs1	nt	nt	nt	-17
Cc1cc(C(O)CCNS(=O)(=O)c2c(C)nn(C)c2C)c(C)o1 (configuration not stated)	nt	nt	nt	6
Oc1c(C(c2ccccn2)N2CCC(Cc3ccccc3)CC2)cc(Cl)c2cccnc12 (configuration not stated)	93*	88*	8	4
